Measurements reported in PubChem BioAssay (NCATS).
Records with an inconclusive call do not appear. Activity calls are given as the source filed them. The call rests on the fitted dose curve; in most records, active means well fitted curve in the direction sought with a large enough effect; inconclusive means small, poorly fitted or top-dose-only effect, or another doubt; inactive means no such curve, though single readings can be large; an effect the other way counts as inactive or inconclusive.

Tests used:
NIH3T3 = test: qHTS assay to identify novel small-molecules to repurpose for Merkel cell carcinoma treatment (AID 1296009); conditions: MCC and control cell lines, CellTiter-Glo viability, 72 h; at 44.8 µM (top of the series) unless noted; further: nearly all actives have a fitted effect of over 60% in size
Summary of the method: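 Cells were incubated with compound for 72 hr at 37 degree celsius before CellTiter-Glo addition. Luminescence was normalized with no-cell wells as full cytotoxicity and DMSO as baseline.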

C33A = test: Primary qHTS to identify gynecologic anti-cancer compounds using libraries of approved drugs and bioactive compounds (AID 1345084); conditions: Gynecologic cancer cell panel viability, ATPlite luminescence, 48 h; series mostly up to 57.5 µM; further: on the % scale 0 is the no-effect control and ±100 the full control effect; nearly all actives have a fitted effect of over 55% in size
Summary of the method: (§1)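 Cells, 1,000 per well, plated 16 h, then exposed 48 h at 37 C to compounds. Viability by ATPlite luminescence after 15 min at room temperature.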

CAOV3 = test: as above; conditions: Gynecologic cancer cell panel viability, ATPlite luminescence, 48 h; series mostly up to 57.5 µM
Summary of the method: as §1

CASKI = test: as above; conditions: Gynecologic cancer cell panel viability, ATPlite luminescence, 48 h; series mostly up to 57.5 µM
Summary of the method: as §1

Es-2 = test: as above; conditions: Gynecologic cancer cell panel viability, ATPlite luminescence, 48 h; series mostly up to 57.5 µM
Summary of the method: as §1

HeLa = test: as above; conditions: Gynecologic cancer cell panel viability, ATPlite luminescence, 48 h; series mostly up to 57.5 µM
Summary of the method: as §1

Hek293T = test: as above; conditions: Gynecologic cancer cell panel viability, ATPlite luminescence, 48 h, control line for the selectivity index; series mostly up to 57.5 µM
Summary of the method: as §1

JEG-3 = test: as above; conditions: Gynecologic cancer cell panel viability, ATPlite luminescence, 48 h; series mostly up to 57.5 µM
Summary of the method: as §1

OV90 = test: as above; conditions: Gynecologic cancer cell panel viability, ATPlite luminescence, 48 h; series mostly up to 57.5 µM
Summary of the method: as §1

PA-1 = test: as above; conditions: Gynecologic cancer cell panel viability, ATPlite luminescence, 48 h; series mostly up to 57.5 µM
Summary of the method: as §1

SKOV3 = test: as above; conditions: Gynecologic cancer cell panel viability, ATPlite luminescence, 48 h; series mostly up to 57.5 µM
Summary of the method: as §1

Tov-21-G = test: as above; conditions: Gynecologic cancer cell panel viability, ATPlite luminescence, 48 h; series mostly up to 57.5 µM
Summary of the method: as §1

Tov112D = test: as above; conditions: Gynecologic cancer cell panel viability, ATPlite luminescence, 48 h; series mostly up to 57.5 µM
Summary of the method: as §1

COc1cc2c(c(OC)c1O)C(c1ccc(O)cc1)C1C(=O)OC3C(COC(=O)C1=C2)OC(CO)(OC1OC(COC(=O)/C=C/c2ccc(OC4OC(C)C(O)C(O)C4O)cc2)C(O)C(O)C1O)C3O (stereo not drawn)
inactive: outcome (NIH3T3) inactive [at 9.27 µM] | activity change, negative = cytotoxicity (C33A) 12% [at 11.6 µM] | activity change, negative = cytotoxicity (CAOV3) -2.13% [at 11.6 µM] | activity change, negative = cytotoxicity (CASKI) 3.12% [at 11.6 µM] | activity change, negative = cytotoxicity (Es-2) 0.658% [at 11.6 µM] | activity change, negative = cytotoxicity (HeLa) -0.142% [at 11.6 µM] | activity change, negative = cytotoxicity (Hek293T) 7.04% [at 11.6 µM] | activity change, negative = cytotoxicity (JEG-3) 8.95% [at 11.6 µM] | activity change, negative = cytotoxicity (OV90) 10.3% [at 11.6 µM] | activity change, negative = cytotoxicity (PA-1) -0.775% [at 11.6 µM] | activity change, negative = cytotoxicity (SKOV3) 25.2% [at 11.6 µM] | activity change, negative = cytotoxicity (Tov-21-G) -2.98% [at 11.6 µM] | activity change, negative = cytotoxicity (Tov112D) -3.14% [at 11.6 µM]

CCC/C=C1\OC(=O)C2=C1CCC(O)C2O (stereo not drawn)
inactive: outcome (NIH3T3) | Potency (C33A) | Potency (CAOV3) | outcome (CASKI) | Potency (Es-2) | Potency (HeLa) | Potency (Hek293T) | Potency (JEG-3) | Potency (OV90) | Potency (PA-1) | Potency (SKOV3) | Potency (Tov-21-G) | Potency (Tov112D)

CC(=O)OCC1OC(O[C@H]2CC[C@]34C[C@]35CC(O)[C@]3(C)[C@@H]([C@H](C)CC/C=C(\C)C(=O)O)C(O)C[C@@]3(C)C5CC[C@H]4C2(C)C)C(O)C(O)C1OC1OCC(O)C(O)C1O (stereo partly drawn)
inactive: outcome (NIH3T3) inactive [at 9.27 µM] | activity change, negative = cytotoxicity (C33A) -4.66% [at 11.6 µM] | activity change, negative = cytotoxicity (CAOV3) -5.98% [at 11.6 µM] | activity change, negative = cytotoxicity (CASKI) -12.9% [at 11.6 µM] | activity change, negative = cytotoxicity (Es-2) -0.425% [at 11.6 µM] | activity change, negative = cytotoxicity (HeLa) 6.1% [at 11.6 µM] | activity change, negative = cytotoxicity (Hek293T) -4.45% [at 11.6 µM] | activity change, negative = cytotoxicity (JEG-3) -9.54% [at 11.6 µM] | activity change, negative = cytotoxicity (OV90) -7.9% [at 11.6 µM] | activity change, negative = cytotoxicity (PA-1) -0.531% [at 11.6 µM] | activity change, negative = cytotoxicity (SKOV3) -12.1% [at 11.6 µM] | activity change, negative = cytotoxicity (Tov-21-G) 4.53% [at 11.6 µM] | activity change, negative = cytotoxicity (Tov112D) 2.89% [at 11.6 µM]

CC(C)CC(=O)OC[C@@]1(O)C[C@@]23CC[C@H]4[C@@](C)(CCC[C@@]4(C)C(=O)O)[C@@H]2CC[C@@H]1C3
inactive: outcome (NIH3T3) inactive [at 17.4 µM] | Potency (C33A) | Potency (CAOV3) | outcome (CASKI) | Potency (Es-2) | Potency (HeLa) | Potency (Hek293T) | Potency (JEG-3) | Potency (OV90) | Potency (PA-1) | Potency (SKOV3) | Potency (Tov-21-G) | Potency (Tov112D)

COc1ccc(S(=O)(=O)Nc2nc(-c3cccc([N+](=O)[O-])c3)cs2)cc1OC
inactive: outcome (NIH3T3) | Potency (C33A) | Potency (CAOV3) | outcome (CASKI) | Potency (Es-2) | Potency (HeLa) | Potency (Hek293T) | Potency (JEG-3) | Potency (OV90) | Potency (PA-1) | Potency (SKOV3) | Potency (Tov-21-G) | Potency (Tov112D)

COc1ccc(/C=C/C(=O)O[C@@H]2[C@@H](OC(C)=O)[C@@H](OC(C)=O)[C@H](O[C@H]3[C@@H]4C=CO[C@@H](O[C@@H]5O[C@H](CO)[C@@H](O)[C@H](O)[C@H]5O)[C@@H]4[C@@]4(CO)O[C@@H]34)O[C@H]2C)cc1
inactive: outcome (NIH3T3) inactive [at 17.4 µM] | Potency (C33A) | Potency (CAOV3) | outcome (CASKI) | Potency (Es-2) | Potency (HeLa) | Potency (Hek293T) | Potency (JEG-3) | Potency (OV90) | Potency (PA-1) | Potency (SKOV3) | Potency (Tov-21-G) | Potency (Tov112D)

C=C1C(=O)OC2CC(COC(=O)C(C)C)=C(C(C)CCCOC(C)=O)[C@@H](OC(C)=O)C12 (stereo partly drawn)
inactive: outcome (NIH3T3) inactive [at 17.4 µM] | Potency (C33A) | Potency (CAOV3) | outcome (CASKI) | Potency (Es-2) | Potency (HeLa) | Potency (Hek293T) | Potency (JEG-3) | Potency (OV90) | Potency (PA-1) | Potency (SKOV3) | Potency (Tov-21-G) | Potency (Tov112D)

CC(=O)/C=C/C1(O)C(C)=CC(=O)CC1(C)C (stereo not drawn)
inactive: outcome (NIH3T3) | Potency (C33A) | Potency (CAOV3) | outcome (CASKI) | Potency (Es-2) | Potency (HeLa) | Potency (Hek293T) | Potency (JEG-3) | Potency (OV90) | Potency (PA-1) | Potency (SKOV3) | Potency (Tov-21-G) | Potency (Tov112D)

C=C1CCC2(OC1)OC1CC3C4CC=C5CC(O)CC(O[C@@H]6OC[C@H](OC(=O)C(O)C(C)CC)[C@H](O)[C@H]6O[C@@H]6O[C@@H](C)[C@H](O)[C@@H](O)[C@H]6O)C5(C)C4CCC3(C)C1C2C (stereo partly drawn)
inactive: outcome (NIH3T3) inactive [at 9.27 µM] | activity change, negative = cytotoxicity (C33A) 4.8% [at 11.6 µM] | activity change, negative = cytotoxicity (CAOV3) 21.8% [at 11.6 µM] | activity change, negative = cytotoxicity (CASKI) 19.8% [at 11.6 µM] | activity change, negative = cytotoxicity (Es-2) -3.44% [at 11.6 µM] | activity change, negative = cytotoxicity (HeLa) 13.3% [at 11.6 µM] | activity change, negative = cytotoxicity (Hek293T) 16.6% [at 11.6 µM] | activity change, negative = cytotoxicity (JEG-3) 16.8% [at 11.6 µM] | activity change, negative = cytotoxicity (OV90) -4.79% [at 11.6 µM] | activity change, negative = cytotoxicity (PA-1) -0.0668% [at 11.6 µM] | activity change, negative = cytotoxicity (SKOV3) 6.52% [at 11.6 µM] | activity change, negative = cytotoxicity (Tov-21-G) 15.3% [at 11.6 µM] | activity change, negative = cytotoxicity (Tov112D) 19.2% [at 11.6 µM]

CC1=C(CCC(C)O[C@@H]2O[C@H](CO)[C@@H](O)[C@H](O)[C@H]2O)C(C)(C)CC(O)C1 (stereo partly drawn)
inactive: outcome (NIH3T3) | Potency (C33A) | Potency (CAOV3) | outcome (CASKI) | Potency (Es-2) | Potency (HeLa) | Potency (Hek293T) | Potency (JEG-3) | Potency (OV90) | Potency (PA-1) | Potency (SKOV3) | Potency (Tov-21-G) | Potency (Tov112D)

C=CC(C)(O)CC/C=C(\C)C1CC=C(C)C(=O)O1 (stereo not drawn)
inactive: outcome (NIH3T3) | Potency (C33A) | Potency (CAOV3) | outcome (CASKI) | Potency (Es-2) | Potency (HeLa) | Potency (Hek293T) | Potency (JEG-3) | Potency (OV90) | Potency (PA-1) | Potency (SKOV3) | Potency (Tov-21-G) | Potency (Tov112D)
